Assay outcomes deposited in PubChem BioAssay by National Center for Advancing Translational Sciences (NCATS).
This is a sample that favours compounds with a hit; in the whole collection about 7.5% have one here.
SMN2 splice up: qHTS Assay for Enhancers of SMN2 Splice Variant Expression | HEK293 SMN2-luciferase splicing reporter, luminescence, 30-36 h | Potency, µM (titrated, usually from 46.1 µM), for inactives: at the highest dose activity change, positive = activation, hits mostly activators | 210,000 compounds, 2.8% hits; also: % of control where 0% means no effect; nearly all actives have a fitted effect of over 55% in size
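HEK293 cells carry an SMN2 […]–luciferase reporter in which exon 7 inclusion puts luciferase in frame. Cells were plated 10-12 h before compound addition, then incubated 30-36 h at 37C. ONE-Glo luminescence was read; sodium butyrate at 4.5 mM final served as control.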
FLuc modulator: qHTS profiling assay for firefly luciferase inhibitor/activator using purifed enzyme and Km concentrations of substrates (counterscreen for miR-21 project) | Luciferin 4-monooxygenase (Photinus pyralis), P08659 | purified FLuc, Km substrates, luminescence inhibition | Potency, µM (top dose mostly 57.5 µM), for inactives: at the highest dose activity change, negative = inhibition, usual class: inhibitors | 360,000 compounds, 6.9% hits | AID 588342, 2011;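 also: plate controls were vehicle for no effect and reference inhibitor for full effect; nearly all actives have a fitted effect of over 55% in size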
Target sequence (P08659 whole entry, looked up): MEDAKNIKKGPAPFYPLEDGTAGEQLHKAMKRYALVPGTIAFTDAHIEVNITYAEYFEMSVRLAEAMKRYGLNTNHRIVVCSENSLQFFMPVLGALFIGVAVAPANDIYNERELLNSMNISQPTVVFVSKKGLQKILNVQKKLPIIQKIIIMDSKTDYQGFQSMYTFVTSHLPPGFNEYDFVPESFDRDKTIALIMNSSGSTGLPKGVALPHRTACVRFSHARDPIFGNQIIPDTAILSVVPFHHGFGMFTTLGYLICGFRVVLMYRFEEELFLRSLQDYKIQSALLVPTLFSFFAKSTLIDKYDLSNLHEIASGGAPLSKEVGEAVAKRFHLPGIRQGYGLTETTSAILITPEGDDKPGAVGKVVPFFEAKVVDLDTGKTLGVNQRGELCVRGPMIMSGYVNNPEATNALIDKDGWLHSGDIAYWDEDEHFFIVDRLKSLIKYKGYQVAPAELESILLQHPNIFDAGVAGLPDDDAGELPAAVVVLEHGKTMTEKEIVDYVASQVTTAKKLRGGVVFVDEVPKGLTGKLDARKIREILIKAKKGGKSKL
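Purified P. pyralis luciferase (10nM final) with 10uM D-luciferin and 10uM ATP (Km levels) in 50mM Tris acetate pH 7.5, 10mM Mg acetate, 0.01% Tween-20, 0.05% BSA; qHTS 6-point titration, ~60 µM downward; luminescence read.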
KinaseGlo FLuc: Counterscreen for Luciferase (Kinase-Glo TM) Inhibition; Luciferin 4-monooxygenase (Photuris pensylvanica), Q27757; Kinase-Glo luciferase, ATP luminescence, 8 min; Potency, µM (titrated, usually from 38.3 µM), for the others: at the highest dose activity change, negative = inhibition, hits mostly inhibitors; 200,000 compounds, 0.28% hits; also: % is scaled to controls: 0 for no effect and ±100 for the full control effect; nearly all actives have a fitted effect of over 60% in size
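Kinase-Glo luciferase light output from ATP and luciferin was measured with 10 uM ATP, within the enzyme's linear range. Buffer: 50 mM imidazole pH 7.2, 50 mM KCl, 7 mM MgCl2, 0.01% Tween 20, 0.05% BSA; luminescence read after 8 min at ambient temperature.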
NPC1 promoter act: qHTS Assay for NPC1 Promoter Activators; AID 485313, 2010; Huh7 NPC1 promoter luciferase reporter, 24 h; Potency, µM (top dose mostly 9.22 µM), without a hit: top-dose activation, usual class: activators; 320,000 compounds, 2.4% hits; also: % of control where 0% means no effect; nearly all actives have a fitted effect of over 60% in size
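Luminescence read-out of NPC1 promoter-driven luciferase in stably transfected Huh7 cells; compounds delivered in DMSO and left 24 h at 37C, 5% CO2, qHTS titration format.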
Rab9 prom act: qHTS Assay for Rab9 Promoter Activators | Huh7 Rab9 promoter-luciferase reporter, luminescence, 24 h | Potency, µM (highest dose often 9.22 µM), inactives show at the highest dose activation, negative = inhibition, usual class: activators | 320,000 compounds, 2.8% hits | AID 485297, 2010; also: % of control where 0% means no effect; nearly all actives have a fitted effect of over 60% in size
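Steps: seed 1500 Huh7 Rab9-luc cells per well, rest 2 h at 37 °C; add compound in DMSO; incubate 24 h; add luciferase reagent, 10 min ambient; read luminescence.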
ELG1 genotox: qHTS screen for small molecules that induce genotoxicity in human embryonic kidney (HEK293T) cells expressing luciferase-tagged ELG1 | AID 504466, 2011 | HEK293T ELG1-luciferase reporter, luminescence, 16 h | 330,000 compounds, 1.3% hits | Potency, µM (series often up to 46 µM), for inactives: at the top dose activity change, positive = activation, actives largely listed as activators; also: % of control where 0% means no effect; nearly all actives have a fitted effect of over 60% in size
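After overnight (16 hr) compound treatment at 37 °C, ELG1-luciferase HEK293T cells were lysed with ONE-Glo; luminescence quantified 30 min later at room temperature.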
* hit, by the source's call; ? = inconclusive; / = not tested or not shown; [ ] = remark or other dose. Calls follow the shape of the dose curve; as a rule, active = well fitted curve in the direction sought with a large enough effect; inconclusive = small, poorly fitted or top-dose-only effect, or another doubt; inactive = no such curve, though single readings can be large; an effect the other way counts as inactive or inconclusive. Potency is read from the fitted curve at half-maximal effect.

SMILES	SMN2 splice up	FLuc modulator	KinaseGlo FLuc	NPC1 promoter act	Rab9 prom act	ELG1 genotox
Cc1ccc(NC(=O)c2ccc(F)c(S(=O)(=O)NCCc3ccccc3)c2)cc1F	/	-1%	/	/	/	/
CCOc1ccc(C2=CC(c3cccc(Br)c3)n3c(nc4ccccc43)N2)cc1Cl (stereo unspecified)	/	13µM*	/	/	/	/
CCc1ccc2occ(CC(=O)Nc3sc4c(c3C(=O)NCCOC)CCCC4)c2c1	11%	-9%	/	/	/	/
Fc1cccc2sc(Nc3nc4cc5c(cc4s3)OCO5)nc12	5µM*	4.3µM*	1%	4µM*	3.2µM*	7.3µM*
O=C(CCNC(=O)c1ccccc1Cl)Nc1nc2ccccc2s1	/	?	-6%	?	?	?
CCOC(=O)c1cnc(-c2ccccc2)nc1N(C)C	4.5µM*	15µM*	-2%	-4%	-3%	11µM*
Cc1cc(C)c2c(=O)n(CC(=O)Nc3ccc(Br)c(C)c3)sc2n1	/	8.5µM*	/	1%	0%	0%
CCOC(=O)CC(NC(=O)CCc1c(C)nc2c(-c3ccccc3)c(C)nn2c1C)c1ccc(C)cc1 (stereo unspecified)	-68%	-5%	/	/	/	/
O=C(Nc1ccc2oc(-c3ccncc3)nc2c1)c1ccc2c(c1)OCCO2	/	1.7µM*	/	3%	2%	6%
COc1ccccc1Nc1ccc(C(=O)NC2CCCCC2)cn1	-11%	13µM*	-6%	2%	1%	?
Cc1ccc(NC(=O)CSc2nc3nc(C)c(Cc4ccccc4)c(C)n3n2)cc1	/	-17%	/	/	/	/
O=C(O)c1cccc(N2C(=O)c3ccc(Oc4ccc(Cl)cc4)cc3C2=O)c1	/	7.6µM*	/	-4%	5%	0%
Clc1ccc(-c2csc(N3CCCCCC3)n2)cc1	/	11µM*	/	5%	5%	8%
CCOC(=O)/C=C/[C@H]1CCc2cccc(C)c2O1	/	1%	/	-5%	-4%	-2%
CC(=O)Nc1ccc(S(=O)(=O)NCCc2cn3nc(C)c(C)nc3n2)cc1	/	1%	/	1%	2%	1%[9.26 µM]
Cc1ccc2nc(/C(C#N)=C\c3ccc(N4CCOCC4)o3)[nH]c2c1	4µM*	0.43µM*	-9%	2.2µM*	1.8µM*	?
O=C(NC(=S)Nc1ccc2c(c1)C(=O)c1ccccc1C2=O)c1ccc(F)cc1	11µM*	17µM*	-7%	?	?	?
CCOCCCn1c(SCC(=O)Nc2ccccc2)nc2ccccc2c1=O	/	-3%	/	-3%	0%	-4%
CCOC(=O)Cc1csc(N/N=C/c2ccccc2)n1	3%	15µM*	2%	29%	20%	9%
Cc1ccc(Nc2nc(N)c([N+](=O)[O-])c(NCCO)n2)cc1C	/	15µM*	/	20%	10%	18%
NC(=O)c1c(NC(=O)c2ccccc2F)sc2c1CCCC2	/	1.9µM*	/	1.6µM*	0.89µM*	?
CC(=O)c1ccc(OCc2cc(C(=O)NC(C)CCn3cccn3)no2)cc1 (stereo unspecified)	/	15µM*	/	2.8µM*	4µM*	18µM*
O=C(COC(=O)c1ccccc1F)NC1CC1	/	-15%	/	-3%	-3%	2%
Cc1cccc(C(=O)Nc2cccc(C(=O)N/N=C/c3ccccn3)c2)c1	/	19µM*	/	0%	-5%	0%
Cc1ccc(N/N=C/c2ccc3c(c2)OCCO3)cc1Cl	20µM*	24µM*	-2%	12%	4%	?
